# Assay results as given in PubChem BioAssay (NCI).
# This is part of a sample that, as a whole, favours compounds with a hit. Of some 83,000 tested, about 20% had one in any assay.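 Each cell line was grown in a 96-well plate and treated with one concentration of compound for 48 hours. Values below 10 were considered active.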 A number with no mark means an inactive call. Activity calls are given as the source filed them.
# Legend:
# Assay in all cases: NCI-60 one-dose screen, 48 h (100 = growth as untreated, 0 = no growth, -100 = all killed)
# Settings in all cases: 10 µM unless noted
# SK-MEL-2 melanoma = test system: SK-MEL-2 melanoma
# EKVX NSCLC = test system: EKVX NSCLC
# SN12C renal = test system: SN12C renal
# TK-10 renal = test system: TK-10 renal
# ACHN renal = test system: ACHN renal
# CAKI-1 renal = test system: CAKI-1 renal
# A498 renal = test system: A498 renal
# CCRF-CEM leukemia = test system: CCRF-CEM leukemia
# MOLT-4 leukemia = test system: MOLT-4 leukemia
# UO-31 renal = test system: UO-31 renal
Structure (SMILES),growth (SK-MEL-2 melanoma),growth (EKVX NSCLC),growth (SN12C renal),growth (TK-10 renal),growth (ACHN renal),growth (CAKI-1 renal),growth (A498 renal),growth (CCRF-CEM leukemia),growth (MOLT-4 leukemia),growth (UO-31 renal)
COC(=O)c1cc(-c2ccc(S(C)(=O)=O)cc2)[nH]c1N/N=C/c1c(Cl)cccc1Cl,-18.8% (active),42.2%,39.4%,19.2%,53.7%,30.3%,-22.5% (active),1.59% (active),6.05% (active),
C=C1C(=O)O[C@H]2[C@H]1CC/C(COC(=O)N[C@H]1C[C@H](O[C@H]3C[C@](O)(C(=O)CO)Cc4c(O)c5c(c(O)c43)C(=O)c3c(OC)cccc3C5=O)O[C@@H](C)[C@H]1O)=C\CC[C@@]1(C)O[C@@H]21,85.5%,103%,34.9%,64.9%,88.9%,61.7%,70.5%,-18.2% (active),-5.6% (active),
C=C1C(=O)O[C@H]2[C@H]1CC/C(COC(=O)CCSCCC(=O)OC/C1=C/CC[C@@]3(C)O[C@H]3[C@H]3OC(=O)C(=C)[C@@H]3CC1)=C\CC[C@@]1(C)O[C@@H]21,23.8%,12%,0.113% (active),-3.89% (active),-12% (active),4.51% (active),69.8%,-24.8% (active),-25.7% (active),-49.4% (active)
O=C1/C(=C/c2ccc(Cl)c(Cl)c2)CN(C(=O)C(Cl)Cl)C/C1=C\c1ccc(Cl)c(Cl)c1,-3.03% (active),-61.7% (active),-76% (active),-50.8% (active),-100% (active),-74% (active),-91.2% (active),4.82% (active),-0.286% (active),
O=[N+]([O-])c1ccc(-c2nc(N3CCOCC3)c3c4c(sc3n2)CCCC4)cc1,95.6%,93.8%,106%,105%,96.2%,76.5%,109%,101%,86.4%,
N#CC1CCc2c(c(-c3cn[nH]c3C(F)(F)F)nc3c(F)cc4[nH]ncc4c23)C1 (stereo not given),-34.6% (active),57.4%,25.7%,19.4%,62.9%,25.6%,-23.3% (active),29.2%,19.8%,
COC(=O)/C=C1/SC(=Nc2ccc(C)cc2)N(CCc2c[nH]c3ccc(O)cc23)C1=O,35.4%,49.6%,45.4%,94.6%,57.4%,69.9%,67.1%,1.81% (active),-8.16% (active),
O=C(CCCCC1CCSS1)Nc1ncnc2n[nH]c(-c3ccc(Oc4ccccc4)cc3)c12 (stereo not given),43.6%,80.5%,106%,109%,88.3%,97.1%,123%,13.7%,-31.3% (active),73.2%
CC(=O)n1nc(C(=O)OC(C)C)c2cc(C)c(C)cc21,106%,99%,105%,98.6%,101%,99.3%,104%,84.7%,84.8%,
C=C1CC[C@@H]2[C@](C)(COC(C)=O)[C@H](OC(C)=O)CC[C@@]2(C)[C@@H]1CC(Sc1ccccc1)C1=CCOC1=O (stereo not given in full),-1.66% (active),57.7%,1.3% (active),11.4%,-13.7% (active),90.6%,86.3%,-5.24% (active),-3.93% (active),
O=C1c2c(c3c4ccc(Br)cc4oc3c3[nH]c4ccccc4c23)C(=O)N1O,20%,66.6%,14.5%,121%,22.8%,29%,13.1%,11.4%,11.2%,
S=C(Nc1ccc(-c2nc(N3CCOCC3)c3cccn3n2)cc1)Nc1cccnc1,43.5%,46.7%,28.8%,21.4%,37.3%,60.6%,-13.3% (active),22.1%,36.8%,
